Sampled rows, rich in hits. Any-hit rate of the full collection: about 9.4%.
NPC1 promoter act: qHTS Assay for NPC1 Promoter Activators; Huh7 NPC1 promoter luciferase reporter, 24 h; Potency, µM (titrated, usually from 9.22 µM), for inactives: at the highest dose activation, usual class: activators; 320,000 compounds, 2.4% hits; AID 485313, 2010; also: % of control where 0% means no effect; nearly all actives have a fitted effect of over 60% in size
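Readout is luciferase luminescence, reflecting NPC1 promoter activation in stably transfected Huh7 cells after 24 h compound exposure at 37 °C in reduced-serum medium with 10% FBS.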
SMN2 splice enh: qHTS Assay for Enhancers of SMN2 Splice Variant Expression. HEK293 SMN2-luciferase splicing reporter, luminescence, 30-36 h. Potency, µM (titrated, usually from 46.1 µM), inactives show at the top dose activity change, positive = activation, hits mostly activators. 210,000 compounds, 2.8% hits; also: % of control where 0% means no effect; nearly all actives have a fitted effect of over 55% in size
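qHTS luciferase splicing reporter: luminescence rises when SMN2 exon 7 is included in transfected HEK293 cells. Compound exposure lasted 30-36 h at 37C, with 4.5 mM final sodium butyrate as control, followed by a ONE-Glo read.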
ELG1 repair inh: qHTS screen for small molecules that inhibit ELG1-dependent DNA repair in human embryonic kidney (HEK293T) cells expressing luciferase-tagged ELG1; HEK293T ELG1-luciferase reporter, luminescence, 16 h; DNA damage induced by 5-fluorouridine; Potency, µM (doses to about 46.1 µM), for inactives: at the highest dose activity change, negative = inhibition, hits mostly inhibitors; 330,000 compounds, 2.3% hits; AID 504467, 2011; also: % is scaled to controls: 0 for no effect and ±100 for the full control effect; nearly all actives have a fitted effect of over 55% in size
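Luminescence from the luciferase reporter, measured 30 min after ONE-Glo reagent at room temperature, was the read-out. Beforehand, 2,000 cells per well were exposed for 16 hr at 37 °C to 5-fluorouridine together with compound or vehicle.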
Rab9 promoter act: qHTS Assay for Rab9 Promoter Activators. Huh7 Rab9 promoter-luciferase reporter, luminescence, 24 h. Potency, µM (titrated, usually from 9.22 µM), without a hit: at the top dose activation, negative = inhibition, actives largely listed as activators. 320,000 compounds, 2.8% hits; also: % of control where 0% means no effect; nearly all actives have a fitted effect of over 60% in size
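Quantitative HTS format; Huh7 Rab9-luciferase reporter cells (1500/well) receive compound 2 h post-plating, incubate 24 h at 37 °C, then get luciferase reagent for 10 min before luminescence reading.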
FLuc counter: qHTS profiling assay for firefly luciferase inhibitor/activator using purifed enzyme and Km concentrations of substrates (counterscreen for miR-21 project); Luciferin 4-monooxygenase (Photinus pyralis), P08659; purified FLuc, Km substrates, luminescence inhibition; Potency, µM (series often up to 57.5 µM), without a hit: at the top dose activity change, negative = inhibition, usual class: inhibitors; 360,000 compounds, 6.9% hits; AID 588342, 2011;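 also: plate controls were vehicle for no effect and reference inhibitor for full effect; nearly all actives have a fitted effect of over 55% in size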
Target sequence (P08659 whole entry, looked up): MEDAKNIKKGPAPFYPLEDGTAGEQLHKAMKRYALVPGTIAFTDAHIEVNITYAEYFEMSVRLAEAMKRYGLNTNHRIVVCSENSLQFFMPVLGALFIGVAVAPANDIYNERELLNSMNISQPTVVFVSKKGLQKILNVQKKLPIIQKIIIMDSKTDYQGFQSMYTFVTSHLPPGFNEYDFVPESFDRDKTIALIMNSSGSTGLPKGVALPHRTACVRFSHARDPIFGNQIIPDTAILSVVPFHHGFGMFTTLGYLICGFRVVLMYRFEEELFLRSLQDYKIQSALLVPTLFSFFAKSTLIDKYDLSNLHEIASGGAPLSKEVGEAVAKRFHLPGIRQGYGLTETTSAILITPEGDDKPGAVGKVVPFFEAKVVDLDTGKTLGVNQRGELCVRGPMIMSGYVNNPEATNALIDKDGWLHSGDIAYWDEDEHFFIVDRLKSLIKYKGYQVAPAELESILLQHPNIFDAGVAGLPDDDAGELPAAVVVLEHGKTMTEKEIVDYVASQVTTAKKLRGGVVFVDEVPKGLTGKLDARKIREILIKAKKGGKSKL
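Biochemical qHTS of compounds, final roughly 60 µM downward over six points, against 10 nM purified firefly luciferase using Km concentrations of substrates (10 uM D-luciferin, 10 uM ATP) in Tris acetate pH 7.5 buffer; luminescence output.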
ELG1 genotoxic: qHTS screen for small molecules that induce genotoxicity in human embryonic kidney (HEK293T) cells expressing luciferase-tagged ELG1; HEK293T ELG1-luciferase reporter, luminescence, 16 h; Potency, µM (series often up to 46 µM), without a hit: at the top dose activity change, positive = activation, most hits filed as activators; 330,000 compounds, 1.3% hits; AID 504466, 2011; also: % of control where 0% means no effect; nearly all actives have a fitted effect of over 60% in size
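Cells (2,000/well) expressing the ELG1-luciferase fusion are dosed by pin tool and kept 16 hr at 37 °C, 5% CO2. Signal comes from ONE-Glo luciferase reagent after 30 min at room temperature.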
* hit, by the source's call; u = inconclusive; x = no result given. Calls follow the shape of the dose curve; as a rule, active = well fitted curve in the direction sought with a large enough effect; inconclusive = small, poorly fitted or top-dose-only effect, or another doubt; inactive = no such curve, though single readings can be large; an effect the other way counts as inactive or inconclusive. Potency is read from the fitted curve at half-maximal effect.

SMILES | NPC1 promoter act | SMN2 splice enh | ELG1 repair inh | Rab9 promoter act | FLuc counter | ELG1 genotoxic
COc1ccccc1NC(=O)COC(=O)c1c[nH]c2ccccc12 | 7% | x | -6% | 0% | x | -2%
COc1ccc(C(=O)/C=C/Nc2ccc(S(=O)(=O)Nc3ncccn3)cc2)cc1 | 6% | 17% | u | 3% | u | 6%
CCN(CC(=O)NCc1ccc(Cl)cc1)C(=O)/C=C/c1ccc(Cl)c([N+](=O)[O-])c1 | 13% | x | 23% | 2% | 9.5µM* | -6%
COc1ccc(-c2nc(C#N)c(NC(C)C)o2)cc1 | u | 5% | u | u | 13µM* | 27%
Cc1cccc(NC(=O)CSc2nccn2Cc2ccco2)c1 | 3.2µM* | x | u | 2.8µM* | 15µM* | u
COc1ccc(-c2cnc(C)o2)cc1S(=O)(=O)Nc1ccc(F)cc1F | x | x | x | x | 4% | x
CC(C)Oc1ccc(C(=O)N2CCN(c3nc4c(F)cc(F)cc4s3)CC2)cc1 | x | x | x | x | -3% | x
COc1ccc(-c2cc3nc(C)n(N)c(=O)c3s2)cc1 | 0.079µM* | x | u | 0.0032µM* | 0.076µM* | u
O=C(O)c1ccc2nc(-c3cc4cc(Cl)ccc4oc3=O)[nH]c2c1 | x | x | x | x | 21µM* | x
O=C(NCCc1ccccc1)c1ccncc1 | 29% | 8% | u | 3.5µM* | u | u
CCOC(=O)c1c(C)nc(C)c2c(=O)oc3ccccc3c12 | -3% | 14% | u | 23% | 17µM* | -11%
CCOc1cc(S(=O)(=O)n2cc(-c3ccc(F)cc3)c(N)n2)cc(OCC)c1OCC | -9% | 15% | 15µM* | -4% | 1% | -22%
CCN(CC)CCNC(=O)c1ccc(Cn2c(SCc3ccccc3)nc3cccnc32)cc1 | x | x | x | x | 13µM* | x
CSc1c(-c2ccccn2)c(N)nn1C(=O)C1CC1 | 0% | x | 1% | 0% | 19µM* | 0%
CCOc1ccc(CNC(=O)c2ccc3c(c2)nc2n3CCCCC2)cc1 | x | x | x | x | 12µM* | x
CC1Cc2ccccc2N1C(=O)CSc1nc2ccc(NC(=O)COc3ccccc3)cc2s1 (configuration not stated) | x | x | x | x | 0% | x
Cc1cc2sc3nc(=O)n(-c4ccccc4)c(=O)n3c2cc1C | u | x | u | 3.2µM* | 17µM* | u
CCCCOc1cccc(/C=N/NC(=O)c2csc(C)c2C)c1 | 20% | -14% | -13% | 13% | 7.6µM* | -4%
CCCCCCn1c(NCC)nc2c1c(=O)n(C)c(=O)n2C | -21% | -63% | 5.8µM* | -26% | -2% | -5%
O=C(Nc1ccc(Cl)cc1)C(Cl)C(=O)c1ccccc1 (configuration not stated) | 2% | x | u | 17% | 15µM* | u
CCc1ccc(NC(=O)C(=O)NCCc2sc(-c3ccc(C)cc3)nc2C)cc1 | x | x | x | x | 2% | x
O=c1[nH]c(O)c(/C=C2\C=Nc3ccccc32)[nH]1 | -8% | x | u | 1% | u | u
O=C(O)c1cc(-c2cc(C(=O)O)c3ccccc3n2)nc2ccccc12 | 0% | x | 8% | -2% | u | -1%
Cc1ccc(/C=C2/CCc3c([nH]c4ccccc34)C2=O)cc1 | 0.5µM* | 6.3µM* | u | 0.45µM* | 0.76µM* | u
Nc1cc(C(=O)O)c(O)c(S(=O)(=O)O)c1 | x | -3% | x | x | x | x
SMILES | NPC1 promoter act | SMN2 splice enh | ELG1 repair inh | Rab9 promoter act | FLuc counter | ELG1 genotoxic
COc1cccc(Cn2c(=O)c(-c3cccs3)nc3cnc(N4CCN(C)CC4)nc32)c1 | x | -3% | x | x | x | x
Oc1ccccc1Nc1ncnc2c1oc1ccccc12 | -3% | -1% | u | 6% | -2% | u
O=C1CC(c2ccccc2)Cc2[nH]c(=O)c(-c3nc(-c4ccc(F)cc4)cs3)cc21 (configuration not stated) | x | 4% | x | x | -2% | x
COc1cccc(OCC(=O)NC2CC(=O)N(c3cccc(OC)c3)C2)c1 (configuration not stated) | x | x | x | x | 0% | x
O=C(N/N=C/c1ccc2c(c1)OCO2)c1ccc(NC(=O)c2ccccc2Cl)cc1 | -5% | x | 13µM* | 10% | u | -20%
COc1cccc2cc(C(=O)N3CCc4ccccc4C3)c(=O)oc12 | 0% | -5% | u | 6% | 17µM* | u
O=C(COc1ccccc1F)OCc1cc(=O)n2nc(-c3cccs3)sc2n1 | x | x | x | x | -7% | x
CCCOc1ccc(CSc2nc3ccccc3[nH]2)cc1 | 25% | 20% | u | u | 2.1µM* | u
CC(C)NC(=O)c1ccc2c3n(nc2c1)-c1ccc(Cl)cc1CO3 | 1.3µM* | x | u | 1.4µM* | 1.9µM* | u
CC(=O)c1sc(NC(=O)c2ccc(Cl)cc2)nc1C | 3.2µM* | x | u | 1.4µM* | u | u
Cc1ccc(Cl)cc1Nc1nc2ccccc2c2nncn12 | x | 6% | x | x | -2% | x
Cc1c(-c2ccc(Cl)cc2)c(=O)oc2c(CN3CCN(CCO)CC3)c(O)ccc12 | x | x | x | x | -7% | x
COc1ccc(C2c3[nH]c4ccccc4c3C[C@H]3C(=O)N(C4CCN(Cc5ccccc5)CC4)CC(=O)N23)cc1OC (some centres not stated) | -3% | x | -7% | 1% | 3% | -11%
Cc1cc(Cl)c2oc(C(=O)N(CCO)Cc3ccccc3)c(C)c2c1 | 11% | x | -7% | 26% | -20% | u
Clc1cccc(-c2ccc(C=Nc3ccc(N4CCOCC4)cc3)o2)c1Cl | 1% | x | 13% | 0% | 3.4µM* | 1%
O=C(O)c1cccc(NC(=S)N/N=C/c2ccccc2OCc2cccc(Br)c2)c1 | -1% | 6% | 4% | 0% | u | 3%
COc1cc(C#Cc2c(-c3cncn3C)n(C)c3ccc(-c4ccc(OC)nc4)cc23)cc(OC)c1 | -3% | x | 7.3µM* | -1% | u | -13%
O=C(NCc1ccco1)c1ccc2c(c1)N(Cc1ccccc1)C(=O)c1ccccc1S2(=O)=O | x | -1% | x | x | -1% | x
CCOC(=O)c1c(C)nc2c(C)cccn12 | 0% | -58% | 1% | -6% | 2% | 7%
Brc1ccc(-n2cnc(-c3ccccc3)c2)cc1 | 1.4µM* | x | u | 0.56µM* | 0.95µM* | u
CCN(CCn1cccn1)C(=O)c1cc(COc2ccccc2SC)on1 | 2µM* | x | u | 3.5µM* | 8.5µM* | u
